IL1B NFkB inh: blocks IL-1B driven NFkB nuclear translocation in HUVEC cells. HUVEC IL-1B NFkB p65 nuclear translocation imaging. inhibition, % at 2 µM. hit rate 0.43% among 94,000. AID 796;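 active = inhibition above about 30% together with a positive call from visual inspection of the well image, limit read from the data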;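 also: nuclear over cytoplasmic p65 intensity ratio measured by imaging; 0% = IL-1B stimulated DMSO wells and 100% = unstimulated DMSO wells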
NFkB transloc pot: enhances IL-1B driven NFkB nuclear translocation | HUVEC IL-1B NFkB p65 nuclear translocation imaging | activation, % at 2 µM | hit rate 0.3% among 94,000 | AID 819;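 active = activation above 40%, about the mean plus 3 SD, also judged a hit on visual image review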;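 also: percent activation is computed from the nuclear over cytoplasmic p65 intensity ratio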
sEH inhibitor: inhibitors of human soluble epoxide hydrolase; P34913; recombinant human sEH enzymatic activity assay; inhibition, % at 2 µM; hit rate 0.34% among 91,000; AID 707; in the data active = inhibition above about 80%
Target sequence (P34913 whole entry, looked up): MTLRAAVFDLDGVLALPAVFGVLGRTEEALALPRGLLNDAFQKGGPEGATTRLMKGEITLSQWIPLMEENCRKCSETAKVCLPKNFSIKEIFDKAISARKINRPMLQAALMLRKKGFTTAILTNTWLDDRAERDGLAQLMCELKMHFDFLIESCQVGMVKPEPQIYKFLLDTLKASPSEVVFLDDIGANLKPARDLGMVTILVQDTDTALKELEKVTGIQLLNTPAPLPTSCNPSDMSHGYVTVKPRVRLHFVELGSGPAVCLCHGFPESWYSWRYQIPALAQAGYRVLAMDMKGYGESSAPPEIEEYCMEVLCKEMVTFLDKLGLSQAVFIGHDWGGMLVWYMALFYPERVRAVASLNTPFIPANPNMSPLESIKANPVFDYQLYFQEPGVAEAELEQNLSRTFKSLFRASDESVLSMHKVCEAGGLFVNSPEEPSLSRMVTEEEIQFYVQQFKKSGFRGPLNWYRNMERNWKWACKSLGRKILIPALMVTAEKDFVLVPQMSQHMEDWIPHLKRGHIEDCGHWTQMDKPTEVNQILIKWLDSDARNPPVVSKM
sEH act: increases human soluble epoxide hydrolase activity; P34913; hit rate 0.04% among 91,000; AID 717; purified human sEH enzymatic activity, activator screen; activation, % at 2 µM; in the data active = activation above about 37%
Cav32 inh: blocks human Cav3.2 T-type calcium channel | O95180 | Cav3.2-expressing cells, Fluo-4 calcium fluorescence FDSS; hits give low values | B-score at 10 µM | hit rate 4% among 100,000 | AID 449739;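 active = single-dose well whose peak fluorescence ratio is a statistical outlier from its plate by either plate-standardised score or position-corrected B-score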
HUVEC tox IL1B: toxic to HUVEC cells under IL-1B stimulation. cell count reduction, % at 2 µM. AID 845. hit rate 0.41% among 94,000. HUVEC cell count loss, Hoechst imaging, IL-1B stimulated;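 active = cell count reduction more than 3 SD above the screen-wide mean, cut at about 70% in these data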;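 also: normalized per plate to untreated control cells as the no-loss baseline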
Active calls of the source: *; . = no result shown. Hits are enriched below; roughly 4.6% of the tested compounds scored in any of these assays.

SMILES	IL1B NFkB inh	NFkB transloc pot	sEH inhibitor	sEH act	Cav32 inh	HUVEC tox IL1B
Cc1cc(/C=C(\C#N)C(=O)NCc2cccs2)c(C)n1-c1ccccc1F	-3	3	-15	18	-4.8*	5
Cc1ccc(S(=O)(=O)NNc2nc3ccccc3nc2C(F)(F)F)cc1	-2	2	16	-17	-3.4*	-1
CCOC(=O)CN(C(=O)CSc1nnc(Cc2ccccc2)n1-c1ccc(C)cc1)c1ccccc1	1	-1	-2	0	-8.4*	12
Nc1n[nH]c(-c2ccc(Br)cc2)c1Cl	-8	8	6	-6	0.12	-2
O=C(O)C1CCCCC1C(=O)NCCc1c[nH]c2ccccc12 (centres undefined)	-1	1	2	3	.	9
O=c1cc(Nc2ccc3c(c2)OCCO3)[nH]c(=O)n1Cc1ccc(F)cc1	-5	5	-4	4	-3.9*	-24
COc1ccccc1-c1nnc2sc(COc3ccc(Cl)cc3)nn12	1	-1	-7	5	-2.8*	-15
Cn1c(=O)oc2cc(S(=O)(=O)Nc3ccc4c(c3)OCCO4)ccc21	98*	-98	0	2	0.65	92*
CCN(Cc1ccccc1)C(c1cccs1)c1nnnn1C1CCCCC1 (centres undefined)	8	-8	7	-8	-3	-26
Brc1ccc2c(c1)CNc1c(ncnc1N1CCOCC1)O2	.	.	.	.	1.2	.
C(=C\c1ccccc1)/CSc1nnc(-c2ccccc2)n1Cc1ccco1	4	-4	8	-7	-5.8*	14
CC(=O)N=C1SC2CS(=O)(=O)CC2N1c1c(Cl)cccc1Cl (centres undefined)	-2	2	3	1	0.043	21
CC(C)Cn1cnc2c1c(=O)n(CC(=O)Nc1ccc3c(c1)OCO3)c(=O)n2Cc1ccccc1	33*	-33	-7	6	-0.46	72*
O=C(Nc1cccc(F)c1)C1CCN(C(=O)c2ccc(Br)cc2)CC1	6	-6	2	0	-4.3*	-27
C/C=C1\COC(C(=O)NCc2cccc(OC)c2OC)(C(F)(F)F)C=C1C=C1CCCCC1 (centres undefined)	.	.	.	.	-4.2*	.
Cc1cc(C)cc(NC(=S)NCc2ccc3c(c2)OCO3)c1	5	-5	9	-12	-4.8*	-1
O=C(c1ccccc1)N1CC(COc2ccccc2)OC(c2ccco2)O1 (centres undefined)	6	-6	.	.	-4*	-28
Cn1c(SCc2ccc(C#N)cc2)nnc1-c1cccc(Cl)c1	14	-14	2	-2	-1.3	10
Cc1ccccc1-n1nnnc1SCc1csc(-c2ccccc2)n1	-1	1	16	-17	-4.5*	-1
Clc1ccc(N2N=C(c3cccs3)CC2c2ccco2)cc1 (centres undefined)	-3	3	-24	28	-0.034	-1
COc1ccc(/C=C/C(=O)Nc2nc(C)cc(C)n2)cc1OC	-3	3	6	-7	0.0037	-36
NC(=O)c1cc2ccc(O)cc2oc1=NCc1ccccc1	.	.	.	.	-7.6*	.
Cc1snc(S(=O)(=O)/C(C#N)=N\Nc2ccccc2)c1C#N	-24	24	-8	9	0.39	-35
O=C(c1cc2ccccc2c(=O)o1)N1CCc2ccccc2C1	5	-5	-11	13	.	-13
COc1ccc(S(=O)(=O)NNC(=O)c2csc(-n3nc(C)cc3C(F)(F)F)n2)cc1OC	-52	52*	4	-1	-0.096	-5
SMILES	IL1B NFkB inh	NFkB transloc pot	sEH inhibitor	sEH act	Cav32 inh	HUVEC tox IL1B
C=CCc1ccc(OCC(O)CO)c(OC)c1 (centres undefined)	-11	11	1	-6	.	-16
CCC(c1nnc(SCC(=O)N2CC(=O)Nc3ccccc32)n1Cc1ccccc1)N(C)C (centres undefined)	3	-3	0	-1	-1.4	-8
O=C(C1CC1)N1CCc2cc(S(=O)(=O)NCC3COc4ccccc4O3)ccc21 (centres undefined)	-8	8	.	.	-3	-2
Cc1ccc(NC(=S)NCCN2CCOCC2)cc1C	11	-4	-35	38*	0.71	2
Cc1c(NC(=O)c2ccc(F)cc2)c(=O)n(-c2ccccc2)n1C	11	-11	4	-1	0.39	-1
COc1ccc(OC)c(NC(=O)C2CCCNC2=O)c1 (centres undefined)	2	-2	0	0	-0.69	11
COc1ccccc1CNC(=O)C1CCN(Cc2nc(-c3cccc(Cl)c3)oc2C)CC1	-6	6	79	-78	-5.8*	-5
COc1ccc(N(C(=O)c2ccn[nH]2)C(C(=O)NC(C)(C)C)c2ccc(F)cc2)cc1 (centres undefined)	-13	13	-6	4	-1.6	-5
CC(CCc1ccccc1)NC(=O)c1nnc(Cc2ccc(Cl)cc2)o1 (centres undefined)	-22	22	10	-8	.	-86
Cc1ccccc1NC(=O)Cn1nc(-c2ccccc2)nc1-c1ccccc1	-7	7	0	3	-0.9	-21
Fc1ccc(Cn2nnnc2C(c2ccc(Cl)cc2)N2CCSCC2)cc1 (centres undefined)	2	-2	2	2	-7.1*	1
COc1ccc(CNC(=O)C/C(C)=N/NC(=O)C(c2ccccc2)c2ccccc2)cc1	4	-4	9	-8	-4.2*	-61
O=S(=O)(c1ccc(Cl)cc1)N1CCCC1c1nc2ccccc2s1 (centres undefined)	3	-3	6	-4	-4.5*	-18
CC1(C)Cc2ccccc2C(NNC(=O)c2cccnc2)=N1	4	-4	-5	9	-0.044	15
N/C(Cc1ccc([N+](=O)[O-])cc1)=N\OC(=O)C(c1ccccc1)c1ccccc1	5	-5	-33	30	-3.4*	-43
CCn1c(COc2cccc(OC)c2)nnc1SCC(=O)Nc1cccc(OC)c1	3	-3	1	-1	-2.3	-5
CC1CCCN(c2nc3c(c(=O)n(C)c(=O)n3C)n2CCSc2nc3ccccc3s2)C1 (centres undefined)	-11	11	.	.	-6.9*	-49
CC(C)CN(C(=O)CSc1nncs1)c1c(N)n(CC(C)C)c(=O)[nH]c1=O	-19	19	6	-8	0.61	-146
COCCn1c(-c2ccccc2F)n[nH]c1=S	-6	6	5	-6	0.56	-16
COCc1cc(C)n(CC(=O)Nc2ccc(Cl)cc2Cl)c(=O)c1C#N	-41	41*	-20	21	0.29	-2
O=C(COC(=O)CN1C(=O)c2ccccc2C1=O)Nc1ccc(S(=O)(=O)N2CCCC2)cc1	-12	11	15	-16	-1.3	16
O=C(Nc1ccc(Cl)cc1)[C@@H]1[C@@H]2C(=O)N(c3ccc4ccccc4c3)C(=O)[C@@H]2[C@H]2C=CC=NN21	16	-16	-10	9	-8.6*	-117
